In PubChem BioAssay (NCI) one finds growth data, which are given here for 8 compounds.

Among the test systems are NCI-H23 lung; NCI-H226 lung; NCI-H322M lung; HOP-62 NSCLC; NCI-H460 lung; HOP-92 NSCLC; NCI-H522 lung; A549/ATCC NSCLC; 786-0 renal; COLO 205 colon; DU-145 prostate; K-562 leukemia; MALME-3M melanoma; MDA-MB-231 breast; RXF 393 renal; SF-268 CNS; SF-295 CNS; SF-539 CNS; UACC-257 melanoma; M14 melanoma.
Common to all, as to assay: NCI-60 one-dose screen, 48 h (100 = growth as untreated, 0 = no growth, -100 = all killed)
Holding throughout (conditions): 10 µM unless noted

Structures are written as SMILES. Compounds without any hit were thinned out: in the full panel of roughly 83,000, 20% have a hit.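 96-well plates, one dose, 48 hours. Percent growth reported; active if below 10.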 A number with no mark means an inactive call. Active and inactive are the calls of the source.

With `CCOC(=O)c1c(NC(=O)CSc2n[nH]c3nc4ccccc4n23)sc(CC)c1C`, the growth with NCI-H23 lung was 98.6%; in the test on NCI-H226 lung it was 86.7%; in the test with NCI-H322M lung, 107%; in the test with HOP-62 NSCLC it was 108%; in the test with NCI-H460 lung, 106%; with HOP-92 NSCLC, 63.6%. Moreover, the growth with NCI-H522 lung is 87%; with A549/ATCC NSCLC, 102%; in the test on 786-0 renal it was 98.4%; in the test with COLO 205 colon, 114%; in the test with DU-145 prostate, 112%; in the test on K-562 leukemia it was 117%. Further, the growth is 138% in the test with MALME-3M melanoma; 90.3% in the test with MDA-MB-231 breast; 96.1% with RXF 393 renal; 108% in the test with SF-268 CNS; 91% in the test on SF-295 CNS; 111% in the test with SF-539 CNS. Moreover, the growth in the test with UACC-257 melanoma is 113%; in the test with M14 melanoma, 116%.

As to `COc1cc2c(c(OC)c1OC)C(=O)N[C@@H]1[C@@H](O)[C@@H](O)[C@H](O)C[C@@H]21`, the growth in the test on NCI-H23 lung is 106%; with NCI-H226 lung it was 102%; in the test on NCI-H322M lung, 104%; with HOP-62 NSCLC, 102%; with NCI-H460 lung it was 110%; in the test on HOP-92 NSCLC, 91.4%. Besides, the growth was 97.7% with NCI-H522 lung; 98.4% in the test with A549/ATCC NSCLC; 94.9% in the test on 786-0 renal; 108% with COLO 205 colon; 110% with DU-145 prostate; 96.6% in the test on K-562 leukemia. In addition, the growth was 108% in the test with MALME-3M melanoma; 106% with MDA-MB-231 breast; 102% in the test with RXF 393 renal; 103% in the test with SF-268 CNS; 98.3% with SF-295 CNS; 100% with SF-539 CNS. For the same compound, the growth was 100% with UACC-257 melanoma and 98.5% in the test on M14 melanoma.

On to `Cc1cc(C)cc(Nc2ccc([N+](=O)[O-])c(NCCN3CCOCC3)n2)c1`, for which the growth is 30.3% in the test with NCI-H23 lung; 22.6% with NCI-H226 lung; 44.1% with NCI-H322M lung; 35.3% in the test on HOP-62 NSCLC; 8.31% (active) in the test on NCI-H460 lung; 67.7% with HOP-92 NSCLC. In addition, the growth in the test on NCI-H522 lung is 13.3%; with A549/ATCC NSCLC, 23.7%; with 786-0 renal, 8.13% (active); with COLO 205 colon, -45.9% (active); in the test on DU-145 prostate it was -1.87% (active); with K-562 leukemia, 7.21% (active). Further, the growth in the test with MALME-3M melanoma was 60.5%; in the test with MDA-MB-231 breast, 31.2%; in the test with RXF 393 renal, 58.4%; with SF-268 CNS, 25.1%; with SF-295 CNS, 15.7%; in the test on SF-539 CNS, -11.3% (active). Besides, the growth in the test with UACC-257 melanoma was 76.1%; with M14 melanoma, 1.99% (active).

As to `Cc1cscc(C)c1=S`, the growth with NCI-H23 lung was 77.2%; in the test with NCI-H226 lung, 103%; in the test on NCI-H322M lung it was 87%; in the test with HOP-62 NSCLC, 99.6%; in the test with NCI-H460 lung it was 48.7%; in the test on HOP-92 NSCLC it was 108%. In addition, the growth in the test on NCI-H522 lung is 50.8%; in the test with A549/ATCC NSCLC it was 88.1%; in the test with 786-0 renal, 103%; in the test with COLO 205 colon, 96.2%; in the test on DU-145 prostate, 4.23% (active); with K-562 leukemia, 96%. The growth is 96.1% in the test with MALME-3M melanoma; 97.8% in the test on MDA-MB-231 breast; 71.2% in the test with RXF 393 renal; 95.7% in the test with SF-268 CNS; 76% in the test on SF-295 CNS; 96.9% in the test with SF-539 CNS. Besides, the growth in the test on UACC-257 melanoma was 89%; in the test with M14 melanoma, 93.1%.

Take `CC1(C)CC2=C3C=C[C@@H]4[C@@]5(C)CC[C@H](O)C(C)(C)[C@@H]5CC[C@@]4(C)[C@]3(C)CC[C@@]2(C(=O)O)CC1=O`: the growth was 41.2% in the test on NCI-H23 lung; 32.3% in the test with NCI-H226 lung; 55.1% with NCI-H322M lung; 50.9% with HOP-62 NSCLC; 63.2% in the test on NCI-H460 lung; -5.32% (active) with HOP-92 NSCLC. Also, the growth in the test on NCI-H522 lung was 51.2%; in the test on A549/ATCC NSCLC, 39.2%; in the test on 786-0 renal, 21.1%; with COLO 205 colon, 67%; with DU-145 prostate it was 84.1%; in the test on K-562 leukemia, 57.5%. Also, the growth with MALME-3M melanoma is 15.9%; in the test on MDA-MB-231 breast, 40.4%; with RXF 393 renal, 21.8%; in the test on SF-268 CNS, 35.4%; in the test on SF-295 CNS it was 47.3%; with SF-539 CNS it was 60%. In addition, the growth is 20.9% with UACC-257 melanoma and 30.3% in the test with M14 melanoma.

`CCN(CC)CCOc1ccc(Nc2ncc3cc(-c4ccc(O)cc4)c(=O)n(C)c3n2)cc1`: the growth was 69.8% in the test with NCI-H23 lung; 43.8% with NCI-H226 lung; 47.7% in the test with NCI-H322M lung; 49.9% with HOP-62 NSCLC; 78.9% in the test with NCI-H460 lung; 76.6% in the test with HOP-92 NSCLC. The growth with NCI-H522 lung was 27.3%; with A549/ATCC NSCLC, 49%; in the test on 786-0 renal, -76.5% (active); in the test with COLO 205 colon, 38.4%; in the test with DU-145 prostate it was 85.5%; in the test with K-562 leukemia, -53.5% (active). For the same compound, the growth was -43.8% (active) in the test with MALME-3M melanoma; 43.1% in the test on MDA-MB-231 breast; -5.94% (active) with RXF 393 renal; 45% in the test on SF-268 CNS; 98.5% with SF-295 CNS; -1.13% (active) with SF-539 CNS. Also, the growth in the test on UACC-257 melanoma was 66.6%; in the test on M14 melanoma, 57.5%.

Turning to `CC1O[C@@H]2C[C@@](O)([C@H]1O)n1c3ccccc3c3c4c(c5c6ccccc6n2c5c31)C(=O)NC4=O` (stereo not given in full), the growth in the test with NCI-H23 lung is 33.7%; in the test on NCI-H226 lung, 37.2%; in the test with NCI-H322M lung, 62.8%; with HOP-62 NSCLC, 13.4%; with NCI-H460 lung, 11.3%; in the test on HOP-92 NSCLC it was 121%. Besides, the growth in the test on NCI-H522 lung is 30.7%; in the test with A549/ATCC NSCLC, 32.3%; with 786-0 renal it was 48.8%; with COLO 205 colon, 11.2%; in the test on DU-145 prostate it was 57.8%; in the test on K-562 leukemia, 30%. In addition, the growth is 50.3% in the test on MALME-3M melanoma; 57.8% in the test with MDA-MB-231 breast; 49.2% with RXF 393 renal; 49.8% with SF-268 CNS; 19.2% with SF-295 CNS; 33.2% in the test on SF-539 CNS. Also, the growth was 47.9% with UACC-257 melanoma and 25.7% in the test with M14 melanoma.

With `COc1ccc(C(O)c2cc3c(N)c(C(=O)Nc4cccc(Cl)c4)sc3nc2C)cc1` (stereo not given), the growth with NCI-H23 lung is 37.8%; with NCI-H226 lung it was 29.5%; in the test with NCI-H322M lung, 46.6%; with HOP-62 NSCLC, 26.6%; in the test with NCI-H460 lung, 1.28% (active); in the test with HOP-92 NSCLC, 74%. Also, the growth in the test on NCI-H522 lung is 14.6%; in the test with A549/ATCC NSCLC, 21.2%; with 786-0 renal, 31.5%; in the test with COLO 205 colon, 3.71% (active); with DU-145 prostate, 8.86% (active); with K-562 leukemia, 10.7%. The growth is 41% in the test with MALME-3M melanoma; 20.2% with MDA-MB-231 breast; -10.9% (active) with RXF 393 renal; 28.9% in the test on SF-268 CNS; 9.76% (active) with SF-295 CNS; 2.14% (active) in the test on SF-539 CNS. Further, the growth in the test with UACC-257 melanoma was 47.1%; in the test with M14 melanoma, 21.3%.
